AC50 data for two compounds are collected here from PubChem BioAssay AID2284114 (EPA ToxCast).

Calls of active or inactive are those of the source. Rule for the calls: active = hit-call score of the fitted dose curve at least 0.9, where 1 is the maximum; inactive = score below 0.9.

Chain of human MSK1 (RPS6KA5) AGC Kinase, RPS6KA5 (gene 9252) (O75582 whole entry, looked up): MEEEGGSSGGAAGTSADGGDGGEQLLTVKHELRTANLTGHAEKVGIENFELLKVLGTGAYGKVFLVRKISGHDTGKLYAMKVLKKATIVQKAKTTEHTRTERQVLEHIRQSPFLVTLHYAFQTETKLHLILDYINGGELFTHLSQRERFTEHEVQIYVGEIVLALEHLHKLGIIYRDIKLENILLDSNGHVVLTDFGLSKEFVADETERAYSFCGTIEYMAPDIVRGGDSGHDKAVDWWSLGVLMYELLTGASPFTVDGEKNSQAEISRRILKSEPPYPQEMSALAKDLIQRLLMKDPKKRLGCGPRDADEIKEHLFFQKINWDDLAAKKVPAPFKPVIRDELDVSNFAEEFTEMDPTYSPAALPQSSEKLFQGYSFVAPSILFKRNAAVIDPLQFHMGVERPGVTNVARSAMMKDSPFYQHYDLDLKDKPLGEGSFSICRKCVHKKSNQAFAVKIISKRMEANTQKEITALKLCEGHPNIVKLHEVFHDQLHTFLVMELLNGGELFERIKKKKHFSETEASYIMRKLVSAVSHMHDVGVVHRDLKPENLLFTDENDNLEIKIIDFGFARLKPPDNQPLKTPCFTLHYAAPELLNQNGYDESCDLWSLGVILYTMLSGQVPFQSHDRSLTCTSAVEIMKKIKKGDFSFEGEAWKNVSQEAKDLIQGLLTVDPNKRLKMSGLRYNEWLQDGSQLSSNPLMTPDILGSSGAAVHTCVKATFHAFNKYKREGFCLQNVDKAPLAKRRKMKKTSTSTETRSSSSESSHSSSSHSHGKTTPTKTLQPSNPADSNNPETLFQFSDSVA

This assay deals with human MSK1 (RPS6KA5) AGC Kinase, RPS6KA5 (gene 9252) (UniProt O75582). The experiment in a line: ERF_FR_ENZ_hMSK1: Eurofins (ERF) Enzymatic Radiometric [Km ATP] KinaseProfiler LeadHunter Assay for human MSK1 (RPS6KA5) AGC Kinase. The protocol:
ERF_FR_ENZ_hMSK1 is a biochemical, single-readout assay that uses extracted gene-proteins in a cell-free assay. Measurements were taken 0.16 hour after chemical dosing in a 96-well plate. See MSK1 Human AGC Kinase Enzymatic Radiometric Assay [Km ATP], Cerep.ERF_FR_ENZ_hMSK1 is an assay component calculated from the ERF_FR_ENZ_hMSK1 assay. It is designed to measure enzyme activity using a type of enzyme reporter as detected by scintillation counting with radiometry technology.Data from the assay component ERF_FR_ENZ_hMSK1 was analyzed at the assay endpoint, ERF_FR_ENZ_hMSK1, in the positive analysis fitting direction relative to DMSO as the negative control and baseline of activity. Using a type of enzyme reporter, loss-of-signal activity can be used to understand changes in enzymatic activity as they relate to gene MSK1. To generalize the intended target to other relatable targets, this assay endpoint is annotated to the kinase intended target family, where the subfamily is serine/threonine kinase.
MSK1 (h) is incubated with 8 mM MOPS pH 7.0, 0.2 mM EDTA, 30 uM […], 10 mM MgAcetate and [g- 33P]-ATP (specific activity and concentration as required). The reaction is initiated by the addition of the Mg/ATP mix. After incubation for 40 minutes at room temperature, the reaction is stopped by the addition of phosphoric acid to a concentration of 0.5%. […]
A word on the AC50: it is the concentration giving half of the maximal activity seen. With `COc1cc(CCC(=O)CC(=O)CCc2ccc(O)c(OC)c2)ccc1O`, the concentration at half-maximal activity (AC50) was 2.12 µM (active). To `O=C(/C=C/c1ccc(O)cc1)CC(=O)/C=C/c1ccc(O)cc1` belongs 5 µM (active).
